# STAT1 inh: STAT1 signaling inhibitors, primary screen, cell-based, HTS, luciferase reporter; 0.35% of 200,000 active; NIH 3T3 STAT1-luciferase reporter, IFN-gamma, luminescence; inhibition, % at 5.5 µM; AID 920, 2007;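 active = inhibition above a set limit, the mean inhibition across all tested compounds plus 3 SD, cut at about 34% in these data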;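 also: 0% = IFN-gamma with DMSO and 100% = IFN-gamma with 300 µM nifuroxazide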
# PPC-1+TRAIL kill: compounds killing PPC-1 cancer cells with TRAIL present, primary screen, TRAIL potentiator project, ATPLite luminescence, uHTS. PPC-1 cells + TRAIL, ATPLite viability luminescence. cell killing (% activity), % at 4 µM or 5 µM. 0.41% of 220,000 active. AID 1443, 2008;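 active = cell killing above 50% in the first pass at 4 µM, then a duplicate retest at 5 µM averaging 50% or more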;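 also: plate controls were cells with TRAIL plus DMSO for no effect and medium-only wells lacking cells for full effect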
# C8 TRAIL sens: viability loss with TRAIL in NB7+C8 cells, primary screen, TRAIL sensitizer project, cell-based, ATPlite luminescence; inhibition (viability loss, TRAIL sensitization), % at 10 µM; 1% of 360,000 active; AID 624354, 2012;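 active = compounds causing at least 50% loss of cell viability in the single-dose screen, relative to plate controls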
# Platelet DG rel: inhibitors of platelet dense granule secretion, primary screen, cell-based, MLPCN, human platelets | 0.22% of 300,000 active | AID 1663, 2009 | human platelet-rich plasma, SFLLRN dense granule ATP release, luminescence | inhibition, %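 (compounds screened at 7.5 µM in platelet-rich plasma)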;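 active = mean replicate score, as percent of positive control, at or above 50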
# STAT3 blocker: IL-6 driven STAT3 reporter inhibitors, primary screen, U3A cells, luciferase, luminescence, MLSCN library. IL-6 STAT3-luciferase reporter; host cell line lacks STAT1. inhibition, % at 5.5 µM. 0.89% of 190,000 active. AID 862, 2007;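 active = inhibition above the mean inhibition across all screened compounds plus 3 SD, cut at about 44% in these data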;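 also: 0% = DMSO only wells and 100% = 100 µM nifuroxazide control wells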
# Numbers without * were called inactive; ? = inconclusive; . = not tested or not shown. In the library only some 1.6% were active in any assay of this set; here they are far more common.
SMILES,STAT1 inh,PPC-1+TRAIL kill,C8 TRAIL sens,Platelet DG rel,STAT3 blocker
Cc1ccc2nc(N3C(=O)CNC3=S)sc2c1,.,34,32,7,.
CC(O)C(NS(=O)(=O)c1ccc(Cl)cc1)C(=O)OCC(=O)c1ccc2c(c1)NC(=O)CO2 (centres undefined),.,.,-45,.,.
CN(C)c1ccc(/C=C/c2ccc3c4ccccc4ccc3[n+]2-c2ccccc2)cc1,46*,68*,63*,.,81*
CC1(C)CC(=O)C2=C(C1)NC(=O)CC2,.,.,-17,.,.
CN(c1cccc(NC(=O)COc2ccc(Cl)cc2Cl)c1)S(C)(=O)=O,-10,36,57*,-5,4
Cc1cc(/C=C2/SC(=S)N(c3cccc(Cl)c3)C2=O)c(C)n1-c1cccnc1,19,.,14,1,67*
CCc1nc2ccc(C(=O)NC(C)(C)C)cn2c1N(CC)Cc1cccc(Br)c1,.,.,2,.,.
O=C(O)c1cccc(-c2nc3ccccc3[nH]2)c1,55*,22,46,9,65*
O=C1c2cccc3cc([N+](=O)[O-])cc(c23)C(=O)N1CCN1CCCC1,.,25,59*,-1,.
CCc1ccc(CNC(=O)Cc2ccc(NC(=O)C3=C(C)OCCS3)cc2)cc1,.,.,53*,1,.
O=C(NC1CCCCC1)C(c1cccnc1)N(C(=O)CCl)c1ccc(F)cc1 (centres undefined),16,1,94*,-4,21
O=C(Nc1nnc([C@@H]2C[C@H](O)[C@@H](CO)O2)s1)c1ccc(Oc2ccccc2)cc1,.,.,-6,.,.
COc1ccc(OC)c(N/C=C/C(=O)c2ccccc2)c1,.,.,91*,83*,.
Cc1ccc(S(=O)(=O)NCc2cn3c(C)csc3n2)cc1,8,3,-18,-3,5
COc1ccc(Cn2cc(Cn3c4ccccc4c(=O)n3C(C)C)nn2)cc1,.,.,-10,.,.
CN(Cc1cnc2nc(N)nc(N)c2n1)c1ccc(C(=O)NC(CCC(=O)O)C(=O)O)cc1C(F)(F)F (centres undefined),.,.,82*,.,.
CCN(CC)S(=O)(=O)c1ccc(N/N=C/c2ccc(O)cc2O)nc1,9,52*,18,5,14
O=C(COC(=O)c1ccccc1C(=O)c1ccc(Cl)c([N+](=O)[O-])c1)NC1CCCCCC1,13,16,94*,-9,-4
CCOc1cc(C(=O)Nc2cc(C)on2)cc(OCC)c1OCC,5,6,-11,1,3
COc1cccc(/C=N/Nc2ncnc(N)c2[N+](=O)[O-])c1OC,59*,-2,43,32,86*
O=C(CCl)N1N=C(c2cccs2)CC1c1ccco1 (centres undefined),23,8,91*,-4,24
Cc1ccc(C(=O)NCCN(C)C)c(C)c1,-9,-2,3,10,2
COc1ccc(-c2cn3ccccc3n2)cc1OC,-32,31,60*,7,-82
Cc1ccc(/C=C/C(=O)Nc2ccccc2C(N)=O)cc1,-60,84*,84*,?,33
COc1ccc(-c2sc3ccccc3c2-c2ccc(OCCN(C)C)cc2)cc1,.,.,79*,.,.
SMILES,STAT1 inh,PPC-1+TRAIL kill,C8 TRAIL sens,Platelet DG rel,STAT3 blocker
Cc1onc(C(=O)N2CCN(Cc3ccccc3)CC2)c1[N+](=O)[O-],-2,-16,2,-12,6
COc1cccc(N/C=C/C(=O)c2ccc(Cl)cc2)c1,-91,53*,53*,-1,19
CN(Cc1cccc(Cl)c1Cl)C(=O)c1cc(S(=O)(=O)N2CCOCC2)ccc1F,.,.,12,.,.
CC(=O)Nc1cccc(NS(=O)(=O)c2ccc3c(c2)CCC(=O)N3)c1,.,.,-6,.,.
CCCCOc1ccc(C(=O)Nc2cc(C)c(OCC(=O)N3CCOCC3)c(C)c2)cc1,10,19,12,0,6
C/C(=N\NC(=O)c1cc(O)ccc1O)c1cccc(NC(=O)c2cccc(Cl)c2)c1,.,.,9,2,.
CC(C)c1onc(C(=O)N2CCN(c3ccc(F)cc3)CC2)c1[N+](=O)[O-],.,.,65*,12,.
Cc1ccc2ccccc2c1C(O)c1ncc(-c2ccc(F)cc2)[nH]1 (centres undefined),.,.,15,.,.
CCCc1ccc(C(O)c2ncc(-c3ccccc3F)[nH]2)cc1 (centres undefined),.,.,8,.,.
CC1(C)OC2C(O1)[C@@H](CO)O[C@H]2n1cnc2c(N)ncnc21 (some centres undefined),.,12,10,8,.
COc1ccc(CC(N)c2csc(Nc3ccc(C(=O)c4ccccc4)cc3)n2)cc1 (centres undefined),.,.,9,.,.
N/C(Cc1ccc(Cl)cc1)=N\OC(=O)c1cccc2ccccc12,-5,16,68*,16,22
Cc1cc(C(=O)Cn2ncc(Cl)c(Cl)c2=O)c(C)n1CC(F)(F)F,18,14,-3,4,-6
CCN(CC)S(=O)(=O)c1ccc(NC(=O)Nc2cccc(C(F)(F)F)c2)cc1,4,2,69*,12,-2
CCCCCNC(=O)C(c1ccnc2ccccc12)n1c(=O)c(-c2cc3ccccc3[nH]2)nc2ccccc21 (centres undefined),.,.,11,.,.
COc1ccc(Br)cc1S(=O)(=O)N(CC(=O)N1CCN(C)CC1)c1ccccc1,.,.,-2,16,.
COc1ccc(/C=C2\CC/C(=C\c3ccc(OC)c(OC)c3)C2=O)cc1OC,-2,39,64*,2,21
O=C(Nc1ccc2c(c1)OCO2)c1csc(COCCO)n1,.,.,-5,.,.
CCCCCCCCC(c1nc2ccccc2[nH]1)N1CCN=C1c1cc2ccccc2[nH]1 (centres undefined),.,.,87*,.,.
CCCC(=O)OCCNc1cc(Sc2nccn2C)c2nonc2c1[N+](=O)[O-],-2,13,57*,12,-6
CN(C)S(=O)(=O)c1cccc(NC(=O)CCc2nc3cc(S(=O)(=O)N4CCOCC4)ccc3n2C)c1,.,.,-4,9,.
O=C(c1ccc(Br)o1)N1CCN(c2ccc3nnc(-c4ccccc4)n3n2)CC1,13,9,13,13,-22
C(=C\c1ccccc1)/CN1CCN(C(c2ccccc2)c2nnnn2Cc2ccccc2)CC1 (centres undefined),.,.,-4,.,.
CC1=C(C(=O)Nc2ccc(CC(=O)NCc3ccccc3C)cc2)SCCO1,.,.,39,14,.
COc1ccc(C=C2C=C(C(C)(C)C)C(=O)C(C(C)(C)C)=C2)cc1OC,.,.,87*,-7,.
SMILES,STAT1 inh,PPC-1+TRAIL kill,C8 TRAIL sens,Platelet DG rel,STAT3 blocker
COCCN(C(=O)COC(=O)CCc1nc2ccccc2s1)c1c(N)n(Cc2ccccc2)c(=O)[nH]c1=O,.,.,-19,52*,.
CC(C)(C)OC(=O)NCc1ccc(NC(=O)c2nc[nH]c2C(=O)NCCCNC(=O)c2[nH]cnc2C(=O)Nc2ccc(CNC(=O)OC(C)(C)C)cc2)cc1,.,.,83*,.,.
O=C(NCc1cc(Cl)cc(Cl)c1)c1ccc2nc([C@@H]3O[C@H](CO)[C@@H](O)[C@H]3O)[nH]c2c1,.,.,-17,.,.
C[C@H](CO)N1C[C@H](C)[C@@H](CN(C)S(C)(=O)=O)OCc2cnnn2CCCC1=O,.,.,-13,.,.
O=[N+]([O-])c1ccc(C[n+]2cccc3ccccc32)cc1,-5,16,12,0,-1
Cc1ccc(NC(=O)CSc2nnc(-c3cccnc3)s2)cc1,1,10,-6,0,-3
CCCc1c(C(=O)N/N=C/C=C/c2ccccc2)nnn1-c1nonc1N,.,.,55*,.,.

# Compound activity deposited in PubChem by several laboratories.
